Laboratory results as given in PubChem BioAssay (NCI).
Compounds without any hit were thinned out: in the full panel of roughly 83,000, 20% have a hit.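 Negative percent growth values reflect cell death: -40 means 40% of the cells present at the start died, and -100 means all died.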 Active and inactive are the calls of the source. The calls were made as follows: active = growth percent below 10; inactive = the rest.

Key:
Assay in all cases: NCI-60 one-dose screen, 48 h (100 = growth as untreated, 0 = no growth, -100 = all killed)
[1] = tested on: HCT-15 colon; conditions: 10 µM unless noted
[2] = tested on: HT29 colon; conditions: 10 µM unless noted
[3] = tested on: SNB-75 CNS; conditions: 10 µM unless noted
[4] = tested on: SNB-19 CNS; conditions: 10 µM unless noted
[5] = tested on: U251 CNS; conditions: 10 µM unless noted
[6] = tested on: PC-3 prostate; conditions: 10 µM unless noted
[7] = tested on: SK-MEL-5 melanoma; conditions: 10 µM unless noted
[8] = tested on: UACC-62 melanoma; conditions: 10 µM unless noted
[9] = tested on: LOX IMVI melanoma; conditions: 10 µM
[10] = tested on: SK-MEL-28 melanoma; conditions: 10 µM unless noted

Measured: growth

O=C1/C(=C/c2ccccn2)CCc2ccccc21
inactive: [1] 95.3% | [2] 97.6% | [3] 97.7% | [4] 97% | [5] 100% | [6] 94.6% | [7] 97.2% | [8] 97.5% | [9] 86.5% | [10] 111%

OC(CSc1ccccc1)CN1CCN(c2ccc(Cl)cc2)CC1 (stereo not given)
inactive: [1] 96.1% | [2] 101% | [3] 91.3% | [4] 94.7% | [5] 95.2% | [6] 94.3% | [7] 89.2% | [8] 82.2% | [9] 93% | [10] 110%

O=C1Nc2ccc(Br)cc2C1=O
inactive: [1] 100% | [2] 100% | [3] 92.7% | [4] 101% | [5] 98.5% | [6] 92.8% | [7] 101% | [8] 90.4% | [9] 87.4% | [10] 108%

Cc1nc(Sc2nc3ccc([N+](=O)[O-])cc3s2)sc1C
active: [1] -21.2% | [8] -15.4% | [9] -46.4%
inactive: [2] 10.2% | [3] 53.1% | [4] 35.4% | [5] 27.2% | [6] 23% | [7] 41.1% | [10] 27.8%

O=C1C=CC(=O)N1c1cccc2c1CCCC2
inactive: [1] 98.4% | [2] 102% | [3] 85.9% | [4] 92.6% | [5] 98.2% | [6] 98.9% | [7] 102% | [8] 99.3% | [9] 107% | [10] 99.1%

CC1(C)OC2C(COC(c3ccccc3)(c3ccccc3)c3ccccc3)OC(c3c[nH]c4c(N)ncnc34)C2O1 (stereo not given)
inactive: [1] 55.3% | [2] 46.4% | [3] 61.9% | [4] 66.1% | [5] 56.7% | [6] 25% | [7] 60.8% | [8] 65.2% | [9] 54.8% | [10] 66.8%

O=C(CBr)c1ccc(OC(=O)c2ccccc2)cc1
inactive: [1] 101% | [2] 115% | [3] 96.5% | [4] 112% | [5] 95.5% | [6] 101% | [7] 107% | [8] 107% | [9] 73.3% | [10] 112%

CC(C)Nc1ccc(Nc2ccc(NC(C)C)cc2)cc1
inactive: [1] 92.9% | [2] 26.9% | [3] 79.7% | [4] 28.6% | [5] 16.9% | [6] 38.8% | [7] 33.2% | [8] 36.6% | [9] 39.9% | [10] 50.8%

Cc1cc(I)nc2ccccc12
inactive: [1] 105% | [2] 109% | [3] 99.7% | [4] 107% | [5] 110% | [6] 96.8% | [7] 104% | [8] 117% | [9] 100% | [10] 112%

Cc1c(O)ccc(SC#N)c1C
inactive: [1] 96.9% | [2] 112% | [3] 95.3% | [4] 96.5% | [5] 101% | [6] 86.1% | [7] 106% | [8] 94.6% | [9] 101% | [10] 99.5%

COc1cc([C@@H]2c3cc4c(cc3[C@H](OC3OC5COC(c6ccccc6)OC5C(O)C3O)[C@H]3COC(=O)[C@H]23)OCO4)cc(OC)c1OC (stereo not given in full)
inactive: [1] 41.1% | [2] 23.2% | [3] 75.9% | [4] 79.9% | [5] 55.8% | [8] 79.4% | [9] 30.2% | [10] 58.3%
active: [6] 8.28% | [7] -33.3%

CCCCCCCCCCCC1N=C(N)N=C(N)N1c1cccc(Br)c1 (stereo not given)
active: [2] -81.8% | [3] -12.7% | [4] -93.6% | [5] -75.2% | [6] -55.2% | [9] 9.55%
inactive: [1] 71.5% | [7] 19.3% | [8] 37.9% | [10] 70.4%

Clc1ccccc1C(c1ccccc1)(c1ccccc1)n1ccnc1
active: [7] -87%
inactive: [1] 22.9% | [2] 27.4% | [3] 44.1% | [4] 58.4% | [5] 42% | [6] 19.6% | [8] 40.8% | [9] 36% | [10] 55.5%

OC(c1cc2ccc(C(F)(F)F)cc2c2cc(C(F)(F)F)ccc12)C1CCCCN1 (stereo not given)
active: [1] -90.4% | [2] -100% | [3] -94.4% | [4] -80.6% | [5] -100% | [6] -95.2% | [7] -95.4% | [8] -96.5% | [9] -100% | [10] -99.3%

O=C1C=CC(=O)N1c1cc(Cl)c(Cl)cc1Cl
inactive: [1] 113% | [2] 101% | [3] 82.1% | [4] 108% | [5] 101% | [6] 100% | [7] 111% | [8] 105% | [9] 97.9% | [10] 107%

O=C(Nc1cccc(C(F)(F)F)c1)Oc1ccc(Cl)c2cccnc12
active: [1] 2.21% | [5] 9% | [6] -40.1% | [9] 2.8%
inactive: [2] 74.3% | [3] 65.9% | [4] 46.1% | [7] 34% | [8] 32.4% | [10] 58.3%

Nc1nc(N)c2cc(Sc3cccc(C(F)(F)F)c3)ccc2n1
inactive: [1] 24.3% | [2] 14.5% | [3] 42.7% | [4] 34.6% | [5] 19.2% | [6] 28.3% | [7] 21.4% | [8] 30.3% | [9] 17.4% | [10] 58.4%

CC(=O)Nc1ccc(C(=O)CCl)cc1
active: [1] 6.54% | [2] 8.26% | [9] -53.6%
inactive: [3] 84.3% | [4] 82.5% | [5] 86.3% | [6] 92.9% | [7] 107% | [8] 81.3% | [10] 69.6%

Cc1cccc2c(N)c3ccccc3nc12
active: [1] -8.39% | [2] -7.57% | [3] 2.93% | [5] -17.6% | [6] -18.7% | [7] -77.2% | [8] -57.6% | [9] -57.3% | [10] -41.1%
inactive: [4] 27.5%

Clc1ccc(-n2ncc3c(NCCCN4CCOCC4)ncnc32)cc1
inactive: [1] 96.6% | [2] 105% | [3] 89.6% | [4] 102% | [5] 93.1% | [6] 87.5% | [7] 83.5% | [8] 110% | [9] 88.8% | [10] 94.6%

Cc1nn(CCO)c(C)c1N=[N+]([O-])c1c(C)nn(CCO)c1C
inactive: [3] 52.4% | [4] 98.2% | [5] 69.6% | [6] 76.6% | [7] 71.5% | [8] 61% | [9] 16% | [10] 83.2%
active: [1] -4.21% | [2] -14%

CC[n+]1ccc(Nc2ccc(NC(=O)c3ccc(Nc4cc[n+](CC)c5ccc([N+](=O)[O-])cc45)cc3)cc2)cc1
inactive: [1] 96.2% | [2] 57.1% | [3] 98.4% | [4] 71.6% | [5] 62.5% | [6] 54.2% | [7] 65.7% | [8] 79.4% | [9] 85.7% | [10] 90.3%

OC(c1cc(C23CC4CC(CC(C4)C2)C3)nc2c(Cl)cc(Cl)cc12)C1CCCCN1 (stereo not given)
active: [1] -65.7% | [2] -89.8% | [3] -82% | [4] -58.4% | [5] -88.5% | [6] -84.5% | [7] 9.05% | [8] -44.1% | [9] -51.2% | [10] -79.8%

O=C(C[P+](c1ccccc1)(c1ccccc1)c1ccccc1)c1ccccc1
inactive: [1] 97.5% | [2] 87.4% | [3] 83.6% | [4] 94.4% | [5] 96.7% | [6] 74.7% | [7] 104% | [8] 79.5% | [9] 70.6% | [10] 109%

CCN(CC)CC(O)c1cc(-c2ccc(Cl)cc2)nc2cc(Cl)ccc12 (stereo not given)
active: [2] -50.1% | [5] 8.59% | [7] -95.6% | [8] -56.6% | [10] -56.6%
inactive: [1] 25.1% | [3] 38.3% | [4] 56.8% | [6] 28.5% | [9] 11%

CCOc1ccc(C(CN2CCOCC2)C(C)=O)cc1OC (stereo not given)
inactive: [1] 54.2% | [2] 107% | [3] 85.9% | [4] 103% | [5] 95.9% | [6] 101% | [7] 93.6% | [8] 93.6% | [9] 68.9% | [10] 102%

CCCCCCCCCCCC[N+]1(CCCCCCCCCCCC)CCCC(C)C1 (stereo not given)
active: [1] -55.6% | [2] -91.8% | [3] -88.3% | [4] -96.5% | [5] -61% | [6] -93.7% | [7] -100% | [8] -77.9% | [9] -80% | [10] -91.2%

O=[N+]([O-])c1cc(-c2ccccc2)c(O)c([N+](=O)[O-])c1
inactive: [1] 79.4% | [2] 92.4% | [3] 74.3% | [4] 68.2% | [5] 84.2% | [6] 78.3% | [7] 29.2% | [8] 32% | [9] 82.9% | [10] 66.2%
